# Among all 190,000 compounds or so, about 4,000 (2.1%) were called active. Cut-off read from the data, not from the text of the source: active = inhibition above about 58%; inactive = the rest, inconclusive results apart; tested in S. cerevisiae. The sample as a whole holds a higher share of actives than the screen did.
# Assay: growth inhibition of WT strain, primary screen, mitochondrial fusion inhibitor project, WT and mutant strains, chemical genetic (AID 1362)
# Details: mitochondrial fusion phenotypic screen, at 10 µM
# [1] = WT strain, growth inhibition, stronger effect = higher value
SMILES,inhibition [1],inhibition (mutant strain inhibition) [%]
CC1(C)C=C2[C@H]3CC[C@@H]4[C@@]5(C)CCC(=O)C(C)(C)[C@@H]5CC[C@@]4(C)[C@]3(C)CC[C@@]2(C(=O)O)CC1,59.1% (active),-18.6
COc1cccc(-c2cc3nc4c(c(N5CCC6(CC5)OCCO6)n3n2)CCCC4)c1,69.6% (active),33.9
O=C(O)CCC(=O)N(Cc1ccco1)c1nc(-c2ccccc2)cs1,-21.3% (inactive),4.1
CN(C)CCCN(C(=O)COc1ccccc1)c1nc2c(Cl)cccc2s1,-5.71% (inactive),13.3
COC(=O)CSc1ccc2nnc(CCNS(=O)(=O)c3ccc(C)cc3)n2n1,8.31% (inactive),0.44
CC(C)CN1CCNC(=O)C1CC(=O)N(C)CC1CCOCC1 (stereo unspecified),-4.62% (inactive),-8.09
COc1ccc(Br)cc1CN(C)CC(=O)Nc1cc([N+](=O)[O-])ccc1OC,-3.27% (inactive),14
CSCc1cc(N2CCOCC2)nc(SCc2ccc(Cl)cc2Cl)n1,79.1% (active),52.8
Cc1cccc(/C=N/NC(=O)CNc2cccc3ccccc23)n1,18.4% (inactive),3.37
COc1ccc(NC(=S)Nc2ccc(S(N)(=O)=O)cc2)c(C)c1,13.8% (inactive),6.64
S=C(c1ccc(-c2ccccc2)o1)N1CCCCC1,43.1% (inactive),35.3
Cc1ccc(N(C(=O)c2sc(C)nc2C)C(C(=O)NC(C)(C)C)c2ccncc2)cc1 (stereo unspecified),-8.21% (inactive),7.16
O=C(CS(=O)(=O)Cc1ccccc1)Nc1cccnc1,90.1% (active),19.3
CCOC(=O)C1CCCN(C(=O)c2cccc(S(=O)(=O)N3CCOCC3)c2)C1 (stereo unspecified),-0.28% (inactive),-18.7
CO/N=C/c1cn(-c2ccc(Cl)cc2)nn1,-5.72% (inactive),-2.58
COc1ccc(CN2CCCC(C(=O)c3ccc(Cl)cc3)C2)cc1Cn1cncn1 (stereo unspecified),-19.6% (inactive),-4.89
O=Cc1cn(Cc2ccccc2)nc1-c1cccnc1,-22.6% (inactive),3.85
CC(=O)N1CCN(S(=O)(=O)c2c(F)cc(F)c(Cl)c2F)CC1,-3.19% (inactive),3.15
Clc1ncn(CCOc2ccccc2)c1Cl,-14.3% (inactive),-12.6
CSc1ccc(/C=N/N2CCN(Cc3ccccc3Cl)CC2)cc1,43.5% (inactive),23.8

SMILES,inhibition [1],inhibition (mutant strain inhibition) [%]
O=C(c1ccc(CSc2ccccc2)cc1)N1CCCCCC1,38.9% (inactive),19.1
Cc1cccc(C2=N/C(=C/c3cccs3)C(=O)O2)c1,-7.49% (inactive),9.32
O=C(NCCCN1CCOCC1)c1ccccc1NS(=O)(=O)c1ccc(F)cc1,-8.48% (inactive),6.56
CCC(C)(C)NC(=O)CN(C(=O)CCC(=O)Nc1cc(C)ccn1)c1ccc2c(c1)OCCO2,3.35% (inactive),-3.2
CCc1nc2ccccc2c(C(=O)NCc2ccc(OC)cc2)c1C,-7.63% (inactive),-13.1
COc1ccc(-c2ccc(CCC(=O)O)n2-c2ccc(O)cc2)cc1,-12.3% (inactive),-2.11
COc1ccc(C2CC(c3cccs3)=NN2C(=O)CSc2nnc(N)s2)cc1OC (stereo unspecified),-8.12% (inactive),-5.34
Cc1cc(C)cc(NC(=S)NCc2ccc(F)cc2)c1,42.3% (inactive),3.44
CC(C)NC(=S)N1CCN(S(C)(=O)=O)CC1,-2.96% (inactive),11.2
c1ccc(CC2CCN(c3nc4ccccc4n4cnnc34)CC2)cc1,55.9% (inactive),25.1
Cc1cc(=O)oc(C)c1C(=O)Nc1cnc2ccccc2c1,98.9% (active),96.3
O=C(c1cccnc1)N(c1cc2sc(=O)oc2c2ccccc12)S(=O)(=O)c1ccccc1,69% (active),25.4
Brc1ccc(CSc2ccc(-c3ccco3)nn2)cc1,12.2% (inactive),-1.7
Cc1ccc(NC(=O)CC2S/C(=N/N=C3\CCCc4ccccc43)NC2=O)cc1 (stereo unspecified),83.8% (active),33.5
CCCCNC(=O)N1CCN(S(C)(=O)=O)CC1,3.54% (inactive),2.85
O=C(NCc1ccccn1)Nc1ccc(F)cc1,-29.6% (inactive),-0.93
O=S(=O)(NCc1ccccc1)c1ccc(S(=O)(=O)N2CCCC2)cc1,5.86% (inactive),-0.28
CC(=O)Nc1ccc(-c2csc(NC=C3C(=O)OC(C)(C)OC3=O)n2)cc1,-0.59% (inactive),17.6
COc1ccc(OC)c(NC(=O)CN2CCN(C(=O)c3ccco3)CC2)c1,-14.9% (inactive),-24.9
Cc1ccccc1-c1n[nH]c(=S)n1C,-5.68% (inactive),4.36

SMILES,inhibition [1],inhibition (mutant strain inhibition) [%]
CN(C)C(=O)c1nc2ccc(Cl)cn2c1CN1CCN(c2ncccn2)CC1,-14.1% (inactive),-9.73
Fc1cccc(Cl)c1CSc1ccc(-c2ccco2)nn1,75.3% (active),67.7
Cc1cc(C)cc(OCC(=O)NCc2cc(C)nc3ccccc23)c1,-2.23% (inactive),3.06
Cc1ccc(-n2nc3cc(Cl)c(NC(=O)c4ccco4)cc3n2)cc1,16.1% (inactive),-7.45
O=C(COC(=O)c1ccc(O)cc1)Nc1nccs1,-7.58% (inactive),1.79
Cc1cc(C)nc(NS(=O)(=O)c2ccc(N/C=C\C(=O)c3cccs3)cc2)n1,-2.27% (inactive),7.04
Clc1cccc(N=C2NN=C(c3ccc4c(c3)OCCO4)CS2)c1,67.3% (active),17
CCn1c(SCC(=O)Nc2cc(C)ccc2C)nnc1-c1cnccn1,62.3% (active),14.8
COc1ccc(CCN=C2SCC(=O)N2Cc2ccccc2)cc1OC,-7.75% (inactive),-8.9
CCc1cccc2c(=O)c(C(=O)NCCCOC)c[nH]c12,4.61% (inactive),8.59
CC1(C)CC2CC(C)(CN2c2ncnc3ccc(Br)cc23)C1 (stereo unspecified),64.4% (active),47.6
CCOC(=O)c1cnc(-n2nc(C)cc2C)nc1NNc1cc(C)nc(-c2ccccc2)n1,62.1% (active),-11.2
CC(=O)NC(Cc1ccccc1)C(=O)NC1CCN(c2ncccc2[N+](=O)[O-])CC1 (stereo unspecified),6.05% (inactive),4.93
CCC1(CC)Cc2ccccc2-c2nc3ccccc3c(=O)n21,-30.3% (inactive),0.33
COc1ccc(/C=C/C(=O)N2CCCC2)cc1OC,-13.6% (inactive),-0.71
Fc1ccc(N2CCN(Cc3cnc(Oc4ccc(Br)cc4)s3)CC2)cc1,59% (active),34
CC1=NN(c2cccc(Cl)c2)C(=O)C12CC(C)=C(C)CS2 (stereo unspecified),71.2% (active),49.2
COc1ccnc(Oc2ccccc2)c1-c1ncn[nH]1,3.65% (inactive),2.35

# — PubChem BioAssay AID1362 (SRMLSC, 2008)
